Source: PubChem BioAssay (The Scripps Research Institute Molecular Screening Center)
This is a sample that favours compounds with a hit; in the whole collection about 3.4% have one here.
GPR151 activ: human GPR151 activation; PathHunter beta-arrestin GPR151 cells, luminescence; activation, % at 11.2 µM; hit rate 1% among 650,000; AID 1508602; in the data active = activation above about 4.9%;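 note: 0% = median of compound wells and 100% = cells with positive control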
Target sequence (Q8TDV0 whole entry, looked up): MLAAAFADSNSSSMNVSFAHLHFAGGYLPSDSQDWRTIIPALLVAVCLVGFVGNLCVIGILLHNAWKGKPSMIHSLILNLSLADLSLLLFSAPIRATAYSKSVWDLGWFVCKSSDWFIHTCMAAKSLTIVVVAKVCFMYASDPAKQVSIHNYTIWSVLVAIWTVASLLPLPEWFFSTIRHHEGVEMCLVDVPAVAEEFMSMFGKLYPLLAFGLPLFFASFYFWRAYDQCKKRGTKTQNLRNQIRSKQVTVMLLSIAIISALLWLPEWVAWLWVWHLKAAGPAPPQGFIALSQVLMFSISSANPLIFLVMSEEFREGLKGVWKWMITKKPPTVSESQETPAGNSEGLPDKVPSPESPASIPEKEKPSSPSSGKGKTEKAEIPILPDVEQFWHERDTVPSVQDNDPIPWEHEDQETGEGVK
MITF inh: blocks human microphthalmia-associated transcription factor; AlphaScreen MITF homodimerization, bead proximity signal; inhibition, % at 2.6 µM; hit rate 0.91% among 650,000; in the data active = inhibition above about 50%;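 note: 0% = vehicle wells with protein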
FBW7 activator: human FBW7 E3 ligase activation, primary screen | Q969H0 | AlphaScreen FBW7–phospho-cyclin E peptide binding, activator screen | normalized activity (activation), % at 26.1 µM | hit rate 0.13% among 650,000; in the data active = normalized activity above about 1.9%;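 note: purified mutant Fbw7 with reduced substrate affinity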
TEAD-YAP block: TEAD-YAP interaction inhibition | HEK-TIYL cells, TEAD-Gal4/YAP UAS-luciferase luminescence | inhibition, % at 9.12 µM | hit rate 1.4% among 640,000 | AID 1259422; in the data active = inhibition above about 32%;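 note: 0% = median of test compound wells and 100% = reference inhibitor wells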
MITF inh conf: confirmation of human MITF inhibitors | shares compounds with MITF inh | AID 1259372 | inhibition, % at 2.6 µM | AlphaScreen MITF homodimerization, biotin/His-MITF beads | hit rate 16% among 4,700;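 active = inhibition above a cutoff derived from the DMSO control wells, cut at about 28% in these data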;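 note: 0% = MITF dimer wells with DMSO only; inhibitors lower the bead chemiluminescence by keeping MITF from dimerizing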
AlphaScreen DR: optically interferes with AlphaScreen signal in dose response; hit rate 6% among 480; IC50, µM; AlphaScreen optical interference counterscreen, cell-free; shares compounds with MITF inh; call rule not given here
AlphaScreen intf2: optically interferes with AlphaScreen signal | shares compounds with MITF inh | LysRS AlphaScreen counterscreen, signal interference, triplicate | inhibition, % at 2.6 µM | hit rate 7.6% among 4,700 | AID 1259376;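 active = inhibition above a cutoff derived from the DMSO control wells, cut at about 30% in these data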
The depositor's hits bear a star; . = no result shown.

SMILES	GPR151 activ	MITF inh	FBW7 activator	TEAD-YAP block	MITF inh conf	AlphaScreen intf2	others
CC1(C)CC(=O)c2c(-c3ccccc3O)n[nH]c2C1	-1	3	0	-21	.	.
Cc1cc(C)c(C)c(OCCOCCNC(C)(C)C)c1	1	64*	0	6	-12	-7
COc1ccc(Cl)cc1NC(=O)CSc1ccc2nnc(-c3ccncc3)n2n1	2	-5	0	-14	.	.
CCN1CCN(CCOc2cccc3ccccc23)CC1	0	-17	0	14	.	.
O=C(CN1CCN(C/C=C/c2ccccc2)CC1)N1CCCc2ccccc21	0	85*	0	9	5	10
Cc1ccc(-n2ncc3c(=O)n(CC(=O)Nc4ccc(C)cc4C)cnc32)cc1	0	-2	0	15	.	.
CCN(CC)c1ccc(C(c2c(C)[nH][nH]c2=O)c2c(C)[nH][nH]c2=O)cc1	0	77*	-1	10	71*	-2
COc1cc(OC)c(OC)cc1CN1CCN(Cc2ccc(C)cc2C)CC1	0	70*	-1	1	8	6
CC1CCN(S(=O)(=O)c2ccc(F)c(C(=O)Nc3ccccc3Br)c2)CC1	-1	-12	0	1	.	.
O=c1c(-c2ccc(Br)cc2)coc2cc(O)cc(O)c12	0	13	1	-19	.	.
N#Cc1ccc(C(=O)Nc2ccccc2N2CCCCC2)c(F)c1	0	0	0	2	.	.
Cc1cc(C(C)(C)C)ccc1OCCCN1CCOCC1	-1	48	0	-13	.	.
Cc1nc(NCCCN2CCOCC2)c2c3c(sc2n1)CCCC3	-1	74*	0	1	-16	1
Cc1ccc(-c2nnc(NC(=O)c3cccc(F)c3)o2)c(C)c1	0	6	0	-5	.	.
CCOC(=O)C1=C(C)NC2=C(C(=O)CC(c3ccc(Cl)cc3)C2)C1c1cc(OC)ccc1OC (centres undefined)	0	1	0	7	.	.
CC1=NN(c2cccc(C(=O)O)c2)C(=O)C1	0	60*	0	-2	14	25
CCCNC(=O)CSc1nc(-c2ccco2)cc(C(F)(F)F)n1	0	3	0	10	.	.
O=C(O)CCN1C(=O)/C(=C/C=C/c2ccco2)SC1=S	0	20	-2	23	.	.
COc1ccc(S(=O)(=O)Nc2ccc(C)c(C)c2)cc1[N+](=O)[O-]	4	10	0	1	.	.
O=C(Nc1ccc(F)cc1)C1CC=CCC1C(=O)OCC(Cl)=C(Cl)Cl (centres undefined)	-1	8	0	6	.	.
COc1cccc(CN2CCN(Cc3ccc(Cl)cc3)CC2)c1OC	1	70*	0	-10	2	8
COc1ccc(OC)c(NC(=O)CN2CCN(Cc3ccccc3)CC2)c1	2	62*	0	6	8	16
Cc1cccc(NC(=S)NNC(=O)CC(C)O)c1C (centres undefined)	-2	57*	0	9	-7	-9
c1cc2c(cc1CN1CCN(Cc3ccc4c(c3)OCO4)CC1)OCO2	2	70*	0	2	-1	3
O=[N+]([O-])c1ccc(CN2CCN(CC3CC4C=CC3C4)CC2)cc1 (centres undefined)	0	63*	0	4	12	15
SMILES	GPR151 activ	MITF inh	FBW7 activator	TEAD-YAP block	MITF inh conf	AlphaScreen intf2	others
CS(=O)(=O)c1ccc(N2CCC(O)CC2)cc1	0	-11	0	-2	.	.
CCOc1cc(CN2CCN(Cc3cccnc3)CC2)ccc1OC	0	74*	1	0	-9	-1
FC(F)(F)c1ccc(-c2cnnc(N3CCCCCC3)n2)cc1	0	2	0	7	.	.
CNC(=O)c1nnc(-c2ccccc2)o1	-1	78*	0	-6	-4	-10
CCOC(=O)N1CCc2c(sc3c2C(=O)NC(c2ccc(Cl)cc2)N3)C1 (centres undefined)	0	7	0	13	.	.
CN1C(=O)[C@H]2CN(C(=O)NCc3ccccc3)CCN2C(=O)[C@@H]1Cc1ccccc1	0	80*	1	3	68*	-3	AlphaScreen DR=>6.5
COc1ccc(C2=CC(c3cc(OC)ccc3OC)n3nnnc3N2)cc1 (centres undefined)	0	4	0	-4	.	.
CCn1nc(C(=O)Nc2nc3ccccc3s2)cc1C	-9	69*	0	88*	-4	-5
O=C(O)c1cc(N2C(=O)/C(=C/c3ccc(-c4ccc([N+](=O)[O-])cc4)o3)C=C2c2ccccc2)ccc1Cl	-2	21	0	-4	.	.
C(=N\N1CCOCC1)/c1cccc(Oc2ccccc2)c1	1	70*	0	-34	12	7
COc1ccc(OC)c(CN2CCN(Cc3ccc(SC)cc3)CC2)c1	0	76*	0	5	14	18
CN(C)CCNCCCOc1ccccc1-c1ccccc1	1	74*	0	-1	2	22
COc1cccc(CN(CCN(C)C)Cc2ccccc2)c1OC	0	52*	0	4	-6	-3
COc1ccc(-c2[nH]nc3c2C(c2cccc(Cl)c2Cl)C(C#N)=C(N)O3)cc1OC (centres undefined)	0	2	0	5	.	.
CCOC(=O)C1CCN(C/C=C/c2ccccc2[N+](=O)[O-])CC1	-1	54*	1	5	-13	-7
COc1ccc(C(=O)COc2ccccc2C(=O)Nc2ccccc2)cc1[N+](=O)[O-]	1	2	0	9	.	.
CCc1cc2c3c(c1)C1(C(=O)N3C(C)(C)C=C2C)C(C#N)=C(N)OC2=C1C(=O)CC(C)(C)C2 (centres undefined)	0	14	0	3	.	.
Cc1ccc(NC(=O)CN(Cc2ccccc2)S(=O)(=O)c2ccc(Br)cc2)cc1C	0	59*	0	-8	-2	5
COc1ccc(-c2csc(NC(=O)c3csc(C)c3)n2)cc1	1	-5	-1	-4	.	.
CCOc1ccc(OCCOCCN2CCN(C)CC2)cc1	-1	72*	0	7	12	-6
O=C(c1ccccc1)c1ccc(OCCCN2CCCC2)cc1	-1	53*	0	8	0	0
Cc1cc(NC(=O)c2ccccc2)sc1C	-8	-5	0	-37	.	.
